According to PubChem BioAssay (NCI):
The panel holds about 79,000 compounds, 15% with a hit somewhere; the sample as a whole holds those more often. Unmarked numbers belong to inactive results. Activity calls are given as the source filed them. Cut-off read from the data, not from the text of the source: active = growth inhibition above about 70%; inactive = the rest.

How the values were obtained:
[1] = NCI Yeast Anticancer Drug Screen. Data for the rad50 strain (AID 155);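 note: 0% = growth of vehicle-only cultures of the same strain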; conditions: S. cerevisiae rad50 strain growth inhibition; at 50.0 µM; stronger effect = higher value
Summary of the method: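 Genetically altered yeast (DNA repair pathway); compound treatment; growth inhibition vs vehicle ctrl.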

[2] = NCI Yeast Anticancer Drug Screen. Data for the mec2-1 strain (AID 157); conditions: S. cerevisiae mec2-1 strain, at 50.0 µM, stronger effect = higher value
Summary of the method: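 Mutant yeast (mec2-1) grown with compound; growth inhibition relative to vehicle control reported.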

[3] = NCI Yeast Anticancer Drug Screen. Data for the sgs1 mgt1 strain (AID 161);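 note: 0% = growth of cultures given vehicle only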; conditions: S. cerevisiae sgs1 mgt1 strain, at 50.0 µM, stronger effect = higher value
Summary of the method: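 Percent growth inhibition was derived by comparing compound-exposed mutant yeast with vehicle-exposed cultures. The strain carries alterations in DNA damage repair.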

[4] = NCI Yeast Anticancer Drug Screen. Data for the cln2 rad14 strain (AID 165);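 note: 0% = growth equal to vehicle treated cultures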; conditions: S. cerevisiae cln2 rad14 strain, at 50.0 µM, stronger effect = higher value
Summary of the method: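 Readout is yeast growth inhibition versus vehicle-treated controls, using a strain with cln2 and rad14 alterations exposed to compound.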

[5] = NCI Yeast Anticancer Drug Screen. Data for the bub3 strain (AID 167); conditions: S. cerevisiae bub3 mutant strain, at 50.0 µM, stronger effect = higher value
Summary of the method: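 Yeast carrying a defined mutation is treated with each compound, and growth is compared with that of vehicle-exposed cells to give inhibition.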

[6] = NCI Yeast Anticancer Drug Screen. Data for the mlh1 rad18 strain (AID 175); conditions: S. cerevisiae mlh1 rad18 strain growth inhibition; at 50.0 µM; stronger effect = higher value
Summary of the method: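 Genetically defined yeast (DNA repair-deficient) exposed to compounds; growth inhibition determined relative to vehicle.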

| SMILES | growth inhibition [1] | growth inhibition [2] | growth inhibition [3] | growth inhibition [4] | growth inhibition [5] | growth inhibition [6] |
| --- | --- | --- | --- | --- | --- | --- |
| O=C1C2C3CCC(O3)C2C(=O)N1Cc1ccccc1CN1C(=O)C2C3CCC(O3)C2C1=O (centres undefined) | 82% (active) | 95.2% (active) | 89.2% (active) | 98.6% (active) | 98.1% (active) | 95.8% (active) |
| CN=C1NC(C)(C)C2CCC(C)(CC2)S1 | 8.35% | 14.9% | -4.3% | -71.3% | 2.85% | 14.7% |
| CCCCCCCCn1nnnc1N | -1.1% | 21% | 1.45% | 0.5% | 20.7% | 8.1% |
| NC(CC1C(=O)Nc2ccccc21)C(=O)O (centres undefined) | -32.5% | -14.9% | -11.3% | -60.6% | -0.8% | -8.9% |
| CN1CCN(P(=O)(c2ccccc2)N2CCN(C)CC2)CC1 | 32.3% | 7.85% | 29.6% | 20.1% | -1.1% | 30.7% |
| CCOC(=O)C1=C(Nc2ccc(Cl)cc2Cl)OCC1=O | -12.3% | -5.85% | -0.35% | -13.9% | -58.5% | 10.2% |
| COc1ccc(/C=C(\C(C)=O)C(=O)Nc2ccccc2)cc1 | 21.1% | 16.4% | 22.2% | 39.1% | 6.2% | 25.4% |
| COC(=O)CC(c1ccc2c(c1)OCO2)N1CCOCC1 (centres undefined) | -6.3% | 31.3% | 19.5% | -6.1% | 21.2% | 42.9% |
| c1ccc(CNC(Cc2ccccc2)c2ccc(OCc3ccccc3)cc2)cc1 (centres undefined) | -15.2% | -17.6% | 4% | 11.8% | -10.2% | -10.6% |
| Nc1ccc(Cl)cc1N=Cc1ccccc1[N+](=O)[O-] | 35.5% | 13.8% | 49.5% | -47.5% | 17.6% | 12.9% |
| O=C(/C(=C\c1ccccc1)c1ccccc1)c1ccccc1 | 25.1% | 32.8% | 26.4% | -75.2% | 28.2% | 21.4% |
| CC(C)C(O)C(C)(C)CO (centres undefined) | 10.7% | -15.2% | 4.75% | 2.3% | 11.1% | 32.6% |
| CCCCCCC(C)C(=O)Nc1ccccc1 (centres undefined) | 16.7% | -11.8% | 10.7% | 2.75% | -2.95% | -17.1% |
| CCOC([O-])=N/C(=N/[n+]1ccc(C)cc1)c1ccccc1 | 8.35% | 5.55% | -3.45% | -16.1% | -15.1% | -12.5% |
| O=C(Nc1ccc(C(F)(F)F)cc1[N+](=O)[O-])C(=O)Nn1c(=S)[nH]c2ccccc2c1=O | 20.3% | 11.7% | -4.65% | 18.5% | 7.9% | 23.1% |
| COc1nc(NC2OC(COC(C)=O)C(OC(C)=O)C(OC(C)=O)C2OC(C)=O)c(-c2csc(N)n2)c(=O)n1C (centres undefined) | -6.6% | -26.2% | -18.8% | 4.35% | -11.3% | -4.55% |
| CCCCCCCCCCCCCC(=O)OCC(CCS(=O)(=O)O[C@H]1CC[C@@]2(C)C(=CC[C@@H]3C2CC[C@]2(C)C(=O)CCC32)C1)OC(=O)CCCCCCCCCCCCC (some centres undefined) | -32.8% | -30.9% | -15.3% | -26.6% | -22.2% | -23.6% |
| O=C1NC(=O)C(CCI)N1 (centres undefined) | 11.2% | 0.15% | 23.1% | 16.9% | -15.2% | -12.7% |
| CC(C)C(=O)C(F)(F)F | 14.3% | 2.45% | -21.3% | 6.45% | 28.6% | -2.3% |
| O=S1OCC#CCOS(=O)OCC#CCO1 (centres undefined) | -7.1% | -23.8% | -7.5% | -6.2% | -3.7% | 7.7% |

| SMILES | growth inhibition [1] | growth inhibition [2] | growth inhibition [3] | growth inhibition [4] | growth inhibition [5] | growth inhibition [6] |
| --- | --- | --- | --- | --- | --- | --- |
| Cc1cc(Cl)ccc1Nc1nc2c(s1)C(=O)c1ccccc1C2=O | 90.8% (active) | 84.9% (active) | 85.6% (active) | 86.5% (active) | 87.6% (active) | 91.4% (active) |
| COc1ccc(/C=[N+](\[O-])c2ccccc2)cc1 (tested in a mixture with another compound) | -2% | 8.2% | 4.1% | 0.4% | -10.8% | 8.35% |
| Cc1nc2nnc(N)n2nc1C | 10.1% | -6.15% | 3.75% | -22% | 8.45% | 4.05% |
| Nc1c(Br)cc2c(c1Br)C(=O)c1ccccc1-2 | 3.95% | 8.8% | 23.6% | 8.8% | 15.2% | -0.05% |
| O=[N+]([O-])c1ccc2[nH]ccc2c1 | 8.75% | -4.25% | -2.7% | 10.7% | 3.6% | 7.5% |
| Cc1cc(S(=O)(=O)O)c(NC(=O)C(=O)C2C=CCS2(=O)=O)cc1Cl (centres undefined) | -5.2% | -20.8% | -8.65% | 1.8% | -8.15% | -8.85% |
| CS(=O)(=O)OCCCCCCCCCCCC1C=CCC1 (centres undefined) | 10.3% | -32.4% | 5.15% | 11.8% | -8.25% | 3.1% |
| Cc1cccc(C)c1NC(=S)NC(=O)c1cccc(Cl)c1 | -13.6% | -23% | -2.9% | -10.5% | -20.4% | -16.6% |
| CCOC(=O)C1(C)CCCC1=O (centres undefined) | 13.8% | -8.6% | 3.95% | 6.95% | 2.6% | -0.4% |
| O=C1C(=Cc2ccc([N+](=O)[O-])o2)C(=O)N(CCc2ccccc2)S(=O)(=O)N1CCc1ccccc1 | 38.9% | -3.65% | 10.8% | -22.5% | -6.6% | 2.4% |
| CC1=N/C(=C\c2ccc(N)cc2)C(=O)N1Nc1nnc(NN2C(=O)/C(=C/c3ccc(N)cc3)N=C2C)c2ccccc12 | -11.7% | -13.3% | 1.2% | 7.35% | -30.4% | -2.35% |
| O=C(O)C1Cc2ccccc2OC1=O (centres undefined) | -18% | -25.6% | -16.7% | 0.6% | 0.35% | -21.6% |
| CC(C)=CCNc1ccccc1 | -11.3% | -24.1% | 1.7% | 17.4% | 1.05% | -7.3% |
| NNC(=O)COc1ccc(Br)cc1Br | 33.2% | 4.25% | -5.15% | 26.4% | 3.8% | -1.25% |
| O=c1[nH][nH]c(=O)n2c1cc1oc(-c3ccccc3)cc12 | 0.05% | 2.45% | 17.8% | -16.1% | 23% | 22.7% |
| COC(=O)c1ccc(CSc2ccccc2NC(=S)Nc2cccc(C(F)(F)F)c2)o1 | -3.65% | -20.2% | -1.15% | 4.65% | -18.4% | -7.6% |
| O=C(O)CCC(=O)OCc1ccccc1 | 3.15% | 22.6% | -22.1% | -16.6% | -11.2% | 0.8% |
| C/C(=C/C(=O)O)CC/C=C(/C)C(=O)O | -0.15% | -5.1% | -1.25% | 21.4% | 22.1% | 4.9% |
| CCOC(=O)C1=C(C)OC(C)(OC(C)=O)C1=O (centres undefined) | 14.1% | -1.9% | 2.8% | -25.9% | -6.9% | 13.8% |
